# Values without a mark were called inactive. This is one part of the list. Active and inactive are the calls of the source.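 How the source made its calls, unless noted: active means mean inhibition above 46.5%, the solvent-only control mean plus 3 SD; inactive means the rest.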
# Assays:
# [1] = test system: transactivating tegument protein VP16 (Human herpesvirus 1); test: VP16 transactivation reporter inhibitors, counter-screen for SRC2 inhibitor project, cell-based, luminescence, single concentration (AID 652007; in the data active means inhibition above about 36%); details: cell-based VP16 transactivation luciferase reporter, at 8.9 µM, hits give high values
# [2] = target: Nuclear receptor coactivator 2 (Homo sapiens) (UniProt Q15596); test: SRC2 coactivator transcriptional activity inhibitors, confirmation, cell-based, luminescence, HEK293, triplicate (AID 652008); details: HEK293 GAL4-SRC2 luciferase reporter, at 8.9 µM, hits give high values;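 further: 0% = DMSO-treated cells and 100% = Gossypol at 36 µM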
# Nuclear receptor coactivator 2 (Homo sapiens), sequence (Q15596 whole entry, looked up, the tested form may be a part): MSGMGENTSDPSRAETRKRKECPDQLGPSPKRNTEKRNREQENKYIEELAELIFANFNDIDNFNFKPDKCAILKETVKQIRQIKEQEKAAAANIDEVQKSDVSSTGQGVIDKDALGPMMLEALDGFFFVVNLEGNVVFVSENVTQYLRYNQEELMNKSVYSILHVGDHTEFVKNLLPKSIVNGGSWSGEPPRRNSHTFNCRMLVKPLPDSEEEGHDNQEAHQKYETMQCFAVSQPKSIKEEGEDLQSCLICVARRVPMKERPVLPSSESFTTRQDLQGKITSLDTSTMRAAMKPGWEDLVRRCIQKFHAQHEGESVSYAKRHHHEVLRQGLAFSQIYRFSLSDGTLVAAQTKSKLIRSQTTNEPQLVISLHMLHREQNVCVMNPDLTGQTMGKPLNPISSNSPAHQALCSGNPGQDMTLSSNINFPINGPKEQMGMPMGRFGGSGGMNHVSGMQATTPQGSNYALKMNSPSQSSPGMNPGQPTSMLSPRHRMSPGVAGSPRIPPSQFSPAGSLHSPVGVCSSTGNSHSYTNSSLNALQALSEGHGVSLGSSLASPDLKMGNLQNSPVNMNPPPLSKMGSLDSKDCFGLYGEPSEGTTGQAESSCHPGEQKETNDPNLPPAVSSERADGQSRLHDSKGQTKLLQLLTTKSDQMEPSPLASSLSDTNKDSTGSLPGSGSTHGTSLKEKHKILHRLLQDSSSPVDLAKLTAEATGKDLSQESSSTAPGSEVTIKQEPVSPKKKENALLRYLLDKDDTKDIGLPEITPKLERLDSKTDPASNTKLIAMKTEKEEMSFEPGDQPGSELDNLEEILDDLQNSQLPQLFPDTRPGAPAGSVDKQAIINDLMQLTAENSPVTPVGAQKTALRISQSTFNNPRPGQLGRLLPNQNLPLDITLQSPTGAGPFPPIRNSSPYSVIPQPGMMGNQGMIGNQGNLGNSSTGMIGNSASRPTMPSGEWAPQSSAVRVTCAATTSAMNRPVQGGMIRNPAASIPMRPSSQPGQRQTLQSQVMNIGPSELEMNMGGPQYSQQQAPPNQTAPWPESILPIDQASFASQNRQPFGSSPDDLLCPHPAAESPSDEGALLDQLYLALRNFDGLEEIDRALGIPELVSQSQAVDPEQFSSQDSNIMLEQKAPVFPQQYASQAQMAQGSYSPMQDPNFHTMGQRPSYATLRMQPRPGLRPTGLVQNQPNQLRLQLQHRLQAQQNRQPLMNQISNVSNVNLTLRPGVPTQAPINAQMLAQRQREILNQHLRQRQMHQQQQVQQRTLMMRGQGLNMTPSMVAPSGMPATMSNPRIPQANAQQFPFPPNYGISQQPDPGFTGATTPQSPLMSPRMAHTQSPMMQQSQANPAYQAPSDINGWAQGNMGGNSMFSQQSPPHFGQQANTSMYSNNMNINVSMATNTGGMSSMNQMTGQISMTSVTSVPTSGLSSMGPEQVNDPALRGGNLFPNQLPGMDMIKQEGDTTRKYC
# [3] = Gal4-VP16 luciferase reporter inhibitors, counter-screen for COUP-TFII antagonist project, cell-based, luminescence, HEK293 (AID 687007; in the data active means inhibition above about 13%); details: at 8.5 µM, hits give high values
# [4] = target: COUP transcription factor 2 (Homo sapiens) (UniProt P24468); test: NR2F2 transcriptional activity inhibitors, confirmation, cell-based, luciferase reporter, HEK293, triplicate (AID 687008;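 active means mean inhibition over three repeats above a set limit taken from the earlier primary screen, cut at about 38% in these data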;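 further: 100% = cells given the luciferase reporter alone without the COUP-TF2 vector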); details: HEK293 NGFI-A luciferase reporter, luminescence; at 8.5 µM; hits give high values
# COUP transcription factor 2 (Homo sapiens), sequence (P24468 whole entry, looked up): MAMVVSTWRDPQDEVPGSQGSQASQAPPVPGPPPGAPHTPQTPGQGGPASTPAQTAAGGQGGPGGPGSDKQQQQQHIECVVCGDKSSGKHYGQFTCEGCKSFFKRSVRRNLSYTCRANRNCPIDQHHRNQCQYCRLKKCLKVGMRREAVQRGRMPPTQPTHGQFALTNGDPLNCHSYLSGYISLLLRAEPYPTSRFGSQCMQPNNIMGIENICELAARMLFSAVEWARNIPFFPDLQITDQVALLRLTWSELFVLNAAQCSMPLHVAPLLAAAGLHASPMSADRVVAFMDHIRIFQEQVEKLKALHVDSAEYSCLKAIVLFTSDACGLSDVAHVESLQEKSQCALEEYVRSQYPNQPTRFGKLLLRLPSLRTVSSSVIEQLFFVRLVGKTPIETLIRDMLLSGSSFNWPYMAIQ
# [5] = compounds interfering with TAMRA-BSA probe, counter-screen for TCR-CD3 interaction inhibitor project, biochemical, fluorescence, TAMRA-labeled BSA (AID 652035; in the data active means inhibition above about 23%;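 further: 0% = buffer low control and 100% = reference high control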); details: TAMRA-labeled BSA probe fluorescence counterscreen; at 9.4 µM; hits give high values
# [6] = test system: T-cell receptor (TCR)-CD3 interaction, human; test: TCR-CD3 interaction inhibitors, retest, confirmation, biochemical, fluorescence, TAMRA-labeled TCR probe (AID 652036; in the data active means inhibition above about 19%); details: TAMRA-labeled TCR probe fluorescence binding assay; at 9.4 µM; hits give high values
compound,measurement,setting,value
CSCC[C@H](NC(=O)c1cc([N+](=O)[O-])ccc1Cl)c1nc2ccccc2[nH]1,inhibition,[1],-0.37%
same,inhibition,[2],19%
CCCc1ncc(CN2CCC(C(=O)Nc3cccc(-c4cscn4)c3)CC2)cn1,inhibition,[1],12.2%
same,inhibition,[2],15.5%
COc1ccc(S(=O)(=O)N2c3ccc(F)cc3CCC2C)cc1 (centres undefined),inhibition,[1],-6.76%
same,inhibition,[2],1.23%
Cc1nc2scc(C)n2c(=O)c1S(=O)(=O)Nc1ccc(OC(F)(F)F)cc1,inhibition,[1],-5.83%
same,inhibition,[2],6.78%
CN1CCC(=NNc2ncnc3sc4c(c23)CCCC4)CC1,inhibition,[1],-9.72%
same,inhibition,[2],-19.6%
Cc1ccc(C2=[N+]([O-])C3(CCCCC3=O)N(O)C2(C)C)cc1 (centres undefined),inhibition,[1],-5.08%
same,inhibition,[2],-2.69%
CSc1nnc(NC(=O)c2nc(S(=O)(=O)Cc3cccc(C)c3)ncc2Cl)s1,inhibition,[1],41.9% (active)
same,inhibition,[2],73.1% (active)
CCOC(=O)C1(Cc2ccccc2)CCN(Cc2ccnc3ccccc23)CC1,inhibition,[1],-2.44%
same,inhibition,[2],14.6%
COc1cc(/C=C/C(=O)Nc2ccc(OC)c(S(=O)(=O)N3CCOCC3)c2)ccc1OC(F)F,inhibition,[1],11%
same,inhibition,[2],63.1% (active)
COC(=O)[C@]12C[C@H](CC(=O)N3CCCC3)C(=O)N(CCC3=CCCCC3)C1=C[C@H](C(C)C)O[C@@H]2C1CC1,inhibition,[1],-0.66%
same,inhibition,[2],-19.4%
COc1ccc(OC)c(NC(=O)C(C)OC(=O)c2cc3ccccc3[nH]2)c1 (centres undefined),inhibition,[1],-2.68%
same,inhibition,[2],17.6%
COC(=O)c1ccc(-c2nc3cc(N)ccc3o2)cc1,inhibition,[1],-20.4%
same,inhibition,[2],49.8% (active)
COc1ccc(NC(=O)C2(C)Cc3c(-c4cccc(C(F)(F)F)c4)ccnc3O2)cn1 (centres undefined),inhibition,[1],-0.87%
same,inhibition,[2],-0.12%
Cc1ccc(NC(=O)CSc2ncnc3ccccc23)cc1S(=O)(=O)N1CCCCC1,inhibition,[1],6.85%
same,inhibition,[2],30%
O=C(CN1C(=O)NC2(CCCCCC2)C1=O)Nc1ccc(Br)cc1Br,inhibition,[1],-12.2%
same,inhibition,[2],2.3%
COc1ccc(C(=O)OCC(=O)Nc2ccc3c(c2)OCCO3)c(OC)c1,inhibition,[1],6.79%
same,inhibition,[2],-39%
CC(C)(C)c1ccc(-c2noc(CCC(=O)NCC3CCCO3)n2)cc1 (centres undefined),inhibition,[1],42.1% (active)
same,inhibition,[2],67.2% (active)
O=C(Cc1ccc(Cl)cc1)NCCc1cnc[nH]1,inhibition,[1],-16.2%
same,inhibition,[2],-12.5%
NC(=O)c1cc(C(=O)c2ccc(Cl)cc2Cl)c[nH]1,inhibition,[1],-19.8%
same,inhibition,[2],14.3%
Cc1nc(SCCC(=O)O)c2cc(-c3ccccc3)sc2n1,inhibition,[1],48.6% (active)
same,inhibition,[2],80.1% (active)
COc1cc(-c2nnc(-c3cc(-c4ccccc4)nc4ccccc34)o2)cc(OC)c1OC,inhibition,[1],-13.1%
same,inhibition,[2],-5.55%
CC[C@@H](C)[C@H](NC(=O)CCc1c(C)c2cc3c4c(oc3c(C)c2oc1=O)CCCC4)C(=O)O,inhibition,[1],40.8% (active)
same,inhibition,[2],59.5% (active)
same,inhibition,[3],22.3% (active)
same,inhibition,[4],24.8%
O=C(c1cc2sccc2n1Cc1ccc(F)cc1)N1CCN(c2nc3ccccc3s2)CC1,inhibition,[1],6.21%
same,inhibition,[2],36.9%
CCn1c(SCC(=O)c2ccc(-c3ccccc3)cc2)nnc1-c1ccc(C(C)(C)C)cc1,inhibition,[1],22.6%
same,inhibition,[2],31.3%
CCCC(CCC)C(=O)Nc1ccc2c(c1)N(C(=O)CN1CCN(C)CC1)c1ccccc1CC2,inhibition,[1],-0.11%
same,inhibition,[2],-4.28%
CC(C)c1cc(CNC(=O)c2ccc(OC3CCN(Cc4ccccn4)CC3)cc2)on1,inhibition,[1],-9.72%
same,inhibition,[2],11.8%
COc1ccc(/C(=N\O)c2nccc3cc(OC)c(OC)cc23)cc1OC,inhibition,[5],-7.63%
same,inhibition,[6],15.5%
COc1ccc(C(=O)NNc2cc(C)nc(NNC(=O)c3ccc(OC)cc3)n2)cc1,inhibition,[5],-5.67%
same,inhibition,[6],5.09%
Cc1cc(C(=O)CCC(=O)NNC(=O)c2ccccc2O)c(C)s1,inhibition,[5],-14.4%
same,inhibition,[6],11.4%
COCCCNC(=S)NNC(=O)C(O)(c1ccccc1)c1ccccc1,inhibition,[5],-0.41%
same,inhibition,[6],16.3%
Cc1ncc(CO)c(/C=N/NC(=O)c2cccc(S(=O)(=O)N3CCCC3)c2)c1O,inhibition,[5],-12.6%
same,inhibition,[6],15.4%

# From PubChem BioAssay
